HDAC3 inhib: blocks human histone deacetylase 3 | O15379 | hit rate 0.15% among 320,000 | recombinant HDAC3, fluorogenic peptide/trypsin coupled, fluorescence | inhibition, % at 8.3 µM; in the data active = inhibition above about 26%, passing the limit was not always enough; inconclusive = no clear call, values can overlap the other calls
IDE inh: inhibitors of human insulin-degrading enzyme in cells; P14735; HEK cells, FAbetaB cleavage, fluorescence polarization; inhibition, % at 5.59 µM; hit rate 0.41% among 320,000; AID 434962;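 active = percent inhibition above the average of all tested compounds plus 3 SD, set per screening campaign, cut at about 16% in these data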;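 also: IDE supplied by intact live HEK cells; FP after avidin binding of uncleaved biotin substrate so inhibition keeps polarization high; 0% = DMSO wells and 100% = 60 µM reference IDE inhibitor Ii1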
SUMO Mot1 rescue: blocks SUMOylation pathway, rescuing yeast Mot1-301 growth; S. cerevisiae Mot1-301 growth rescue, ATP luminescence, 38.5C; percent above DMSO median, 100 means doubled; growth rescue, % at 18.8 µM; hit rate 1% among 320,000; AID 2716;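 active = every valid replicate shows activation above 250% relative to neutral control wells; inactive = the rest, any valid replicate at or below 250%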;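 also: OY570 slx delta 5 strain wells were the positive control but not used for scaling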
LANA-H2B inh: blocks KSHV LANA binding to histone H2A/H2B | Q9QR71 | cell-free LANA-H2A/H2B peptide, fluorescence polarization | inhibition, % (no concentration beside the values) | hit rate 0.6% among 320,000 | AID 2629; in the data active = inhibition mostly above about 10%, no sharp cut-off; inactive = mostly below about 6.7%
IDE cell activ: activators of human insulin-degrading enzyme in cells; P14735; HEK cells, FAbeta-B cleavage, fluorescence polarization; 0% vehicle, 100% cell-free pure enzyme wells; activation, % at 5.96 µM; hit rate 0.073% among 340,000;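 active = activation above the mean of all tested compounds plus 3 SD, set per screening campaign, cut at about 17% in these data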
Yeast Mot1 SUMO: SUMO pathway inhibitors in yeast Mot1-301 growth; S. cerevisiae Mot1-301 galactose growth, ATP luminescence, 24 h; -100 = growth of slx-deleted rescue strain; growth activity, percent, % at 42 µM; 2,300 tested, under 10 active; shares compounds with SUMO Mot1 rescue;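 active = Signal drops as the depositor expects, and the fitted half-maximal dose is no more than ten times the top valid tested dose; inconclusive = Poor fit, or a flat curve whose signal drops by 30% to 70%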;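 also: more negative values mean stronger growth rescue toward the control strain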
* marks the source's active call; other numbers are inactive results. In the library only some 2.1% were active in any assay of this set; here they are far more common.

CC1=CC2=NC(=O)CC(C)(C(=O)N(CC(=O)NC3CCCC3)c3ccccc3F)N2C=C1 (stereo not given) was read as HDAC3 inhib -20, IDE inh 3, SUMO Mot1 rescue -10, LANA-H2B inh 5 and IDE cell activ 2.
CCC(C)N1C(=O)CN(C2CCCCCC2)C(=O)C1c1ccccc1F (stereo not given) was read as HDAC3 inhib 2, IDE inh 1, SUMO Mot1 rescue 422*, LANA-H2B inh 1, IDE cell activ -3 and Yeast Mot1 SUMO -1.
O=Nc1c(-c2cccc([N+](=O)[O-])c2)nc2ncccn12 was read as HDAC3 inhib 1, IDE inh 7, SUMO Mot1 rescue 556*, LANA-H2B inh 6 and Yeast Mot1 SUMO 0.
`O=C(NCC1CCCO1)C(c1cccs1)N(Cc1ccccc1Cl)C(=O)c1ccc(-c2ccccc2)[nH]1` (stereo not given) gave HDAC3 inhib 8, IDE inh 4, SUMO Mot1 rescue -15, LANA-H2B inh 2 and IDE cell activ 4.
Screening CC[C@]12C(=O)N(C)C[C@H]([C@@H]3C(=O)N(Cc4ccccc4)C(=O)[C@@H]31)N2C(=O)c1ccccc1 returned IDE cell activ -1.
O=C(NC1CCCCC1)c1n[nH]c2c1CCCCC2 was read as HDAC3 inhib 5, IDE inh 5, SUMO Mot1 rescue 364*, LANA-H2B inh 5, IDE cell activ 7 and Yeast Mot1 SUMO -2.
OC(COc1ccccc1)CN1CCN(Cc2ccc3c(c2)OCO3)CC1 (stereo not given) was read as HDAC3 inhib -6, IDE inh -1, SUMO Mot1 rescue 149, LANA-H2B inh 3 and IDE cell activ 4.
For Cc1nc2ccccc2n(CC(=O)Nc2cc(Cl)cc(Cl)c2)c1=O the results were HDAC3 inhib -5, IDE inh 5, SUMO Mot1 rescue active, LANA-H2B inh 4, IDE cell activ 1 and Yeast Mot1 SUMO 1.
For c1csc(-c2ccc3ccccc3n2)c1 the results were HDAC3 inhib -16, IDE inh 3, SUMO Mot1 rescue 0, LANA-H2B inh 0 and IDE cell activ 2.
`CCC1(c2ccccc2)NC(=O)N(CC(=O)N(C)CC(=O)Nc2c(C)cccc2C)C1=O` (stereo not given) gave HDAC3 inhib -8, IDE inh 6, SUMO Mot1 rescue 31, LANA-H2B inh 15 and IDE cell activ 0.
`CCN(CC(=O)Nc1ccc(NC(C)=O)cc1)C(=O)c1cc([N+](=O)[O-])ccc1Sc1ccc(Cl)cc1` gave IDE cell activ 2.
For Cc1cccc(C(=O)NNC(=O)c2cc3cc4ccccc4nc3s2)c1 the results were HDAC3 inhib 3, IDE inh -5, SUMO Mot1 rescue -2, LANA-H2B inh -5 and IDE cell activ 9.
For CCCNC(=O)CN(c1ccc(F)cc1)S(=O)(=O)c1ccc2c(c1)OCCO2 the results were HDAC3 inhib 3, IDE inh 1, SUMO Mot1 rescue 847*, LANA-H2B inh 3, IDE cell activ 7 and Yeast Mot1 SUMO 0.
O=C(CSc1nnc(-c2ccc(Br)cc2)o1)Nc1cccc2ccccc12 was read as HDAC3 inhib 2, IDE inh 8, SUMO Mot1 rescue 663*, LANA-H2B inh 0, IDE cell activ -5 and Yeast Mot1 SUMO 0.
Screening Cc1cc(=O)oc(C)c1C(=O)Nc1ccc(Cl)cn1 returned HDAC3 inhib 2, IDE inh 5, SUMO Mot1 rescue 421*, LANA-H2B inh -3, IDE cell activ 3 and Yeast Mot1 SUMO 0.
`O=C(Nc1ccc2c(c1)CN(Cc1ccco1)CC2)C1CCCO1` (stereo not given) gave HDAC3 inhib 3, IDE inh 2, SUMO Mot1 rescue 1, LANA-H2B inh 2 and IDE cell activ -1.
For CCOC(=O)c1nc(Nc2ccccc2CC)c2ccccc2n1 the results were HDAC3 inhib 5, IDE inh 4, SUMO Mot1 rescue 996*, LANA-H2B inh 2, IDE cell activ -3 and Yeast Mot1 SUMO 0.
COc1ccc(COC(=O)C2CC(=O)N(Cc3ccc(C)cc3)C2)cc1 (stereo not given) was read as HDAC3 inhib 0, IDE inh -6, SUMO Mot1 rescue 56, LANA-H2B inh -1 and IDE cell activ 4.
